Measurements reported in PubChem BioAssay (Tox21).
A number with no mark means an inactive call. Records with an inconclusive call do not appear. A call without a number means that no potency is given here. Active and inactive are the calls of the source. Unless noted, calls come from the whole dose curve; as a rule, active = well fitted curve in the direction sought with a large enough effect in the repeat runs; inconclusive = weak or mixed curves; inactive = no such curve, though single readings can be large; an effect the other way counts as inactive or inconclusive.

How the values were obtained:
[1] = biological target: Thyrotropin-releasing hormone receptor (Homo sapiens) (UniProt P34981); assay: qHTS assay to identify small molecule agonists of the thyrotropin-releasing hormone receptor (TRHR) signaling pathway (AID 1346891; calls by dose curve;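 note: HEK293 cells expressing TRHR with calcium dye readout; series mostly up to about 58 µM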)
In short: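 Kinetic fluorescence (3 min, 1 s intervals) reported intracellular calcium after compound transfer onto TRHR-Hek293 cells pre-loaded with dye for 2 h at 37 °C.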

[2] = Human pregnane X receptor (PXR) small molecule agonists, qHTS cell viability counter screen (AID 1346977); note: nearly all actives have a fitted effect of over 50% in size
In short: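 HepG2 cells stably carrying the PXR-Luc reporter are cultured with 5% charcoal-stripped FBS and treated with compounds for 24hr. CellTiter-Fluor is added at 23hr and fluorescence is read after 1hr.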

[3] = Caspase-3/7 induction in HepG2 cells by small molecules, qHTS assay (AID 1346978); note: nearly all actives have a fitted effect of over 15% in size
In short: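 Wild-type HepG2 cells (2,000/well) were settled 5 h at 37 C, 5% CO2, then exposed to compounds in DMSO for 17 h. Caspase-3/7 activity was read by luminescence 30 min after adding Caspase-Glo 3/7 reagent at room temperature.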

[4] = Caspase-3/7 induction in CHO-K1 cells by small molecules, qHTS cell viability counter screen (AID 1346979); note: nearly all actives have a fitted effect of over 35% in size
In short: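 Seeding: 1,500 CHO-K1 cells/well. Rest: 5hr, 37C. Treatment: compounds in DMSO, 16hr. Read: CellTiter-Fluor, 1hr, fluorescence.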

[5] = Caspase-3/7 induction in CHO-K1 cells by small molecules, qHTS assay (AID 1346980); note: nearly all actives have a fitted effect of over 15% in size
In short: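 Wild-type cells were seeded at 1,500 per well and settled 5 hr at 37 C, 5% CO2, then exposed to DMSO-dissolved compounds for 17 hr. Caspase-Glo 3/7 reagent was added, and luminescence was read after 30min at room temperature.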

[6] = Caspase-3/7 induction in HepG2 cells by small molecules, qHTS cell viability counter screen (AID 1346981); note: series mostly up to about 92 µM; nearly all actives have a fitted effect of over 30% in size
In short: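 Steps: seed 2,000 HepG2 cells per well; incubate 5 hr at 37 C; pin-add compounds in DMSO; incubate 16 hr; add CellTiter-Fluor; after 1 hr at 37 C and 5% CO2, read fluorescence.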

[7] = biological target: Nuclear receptor subfamily 1 group I member 2 (Rattus norvegicus) (UniProt Q9R1A7); assay: Rat pregnane X receptor (rPXR) activation by small molecules, qHTS assay (AID 1346983); settings: rPXR luciferase reporter cells, One-Glo luminescence, 24 h; max activation: active compounds read high; note: nearly all actives have a fitted effect of over 20% in size
In short: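 Cell-based rPXR luciferase reporter assay, 2,000 cells per well, rested 5hr at 37 C before compound addition in DMSO, then 24 hr at 37 C. One-Glo reagent was added and luminescence read after 30 min at room temperature.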

[8] = biological target: Nuclear receptor subfamily 1 group I member 2 (Homo sapiens) (UniProt O75469); assay: CYP3A4 induction through human pregnane X receptor (PXR) by small molecules, qHTS assay (AID 1346984); note: nearly all actives have a fitted effect of over 40% in size
In short: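 Steps: seed DPX-2 cells, 5 hr at 37C; pin-transfer compounds; 24 hr at 37C; add Luciferin-IPA (3uM final), 3 hr at 37C; add One-Glo, 30 min RT; read luminescence.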

[9] = biological target: Nuclear receptor subfamily 1 group I member 2 (Homo sapiens) (UniProt O75469); assay: Human pregnane X receptor (PXR) activation by small molecules, qHTS assay (AID 1346985); note: nearly all actives have a fitted effect of over 40% in size
In short: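 DPX-2 cells (HepG2 co-transfected with a PXR response element and a CYP3A4-promoter luciferase construct) were seeded at 2,000 per well, rested 5 hr at 37C, then exposed to DMSO-dissolved compounds for 24 hr. Activation was read as luciferase luminescence.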

[10] = biological target: Cytochrome P450 2D6 (Homo sapiens) (UniProt P10635); assay: Cytochrome P450 Family 2 Subfamily D Member 6 (CYP2D6) small molecule antagonists: luciferase reporter qHTS assay (AID 1671196); note: series mostly up to about 120 µM; nearly all actives have a fitted effect of over 50% in size
In short: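 P450-Glo format: CYP2D6 converts a proluciferin substrate to luciferin in an NADPH-driven reaction lasting 1 h at room temperature. Light output, proportional to CYP2D6 activity, reflects interference by test chemicals.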

[11] = biological target: Cytochrome P450 2C19 (Homo sapiens) (UniProt P33261); assay: Cytochrome P450 Family 2 Subfamily C Member 19 (CYP2C19) small molecule antagonists: luciferase reporter qHTS assay (AID 1671197); note: nearly all actives have a fitted effect of over 65% in size; note: potency is the fitted concentration of half-maximal effect
In short: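 First, compounds are pinned into enzyme-substrate mix and held 10 min at room temperature. Second, NADPH regeneration solution is added and plates incubate 1 h at 37C. Third, detection reagent is added and luminescence read after 20 min.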

[12] = biological target: Cytochrome P450 1A2 (Homo sapiens) (UniProt P05177); assay: Cytochrome P450 Family 1 Subfamily A Member 2 (CYP1A2) small molecule antagonists: luciferase reporter qHTS assay (AID 1671199); note: nearly all actives have a fitted effect of over 50% in size; note: potency is the fitted concentration of half-maximal effect
In short: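 Inhibition of CYP1A2 conversion of proluciferin to luciferin, detected by luminescence. Reaction run 1 h at room temperature with NADPH regeneration after brief compound preincubation.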

[13] = biological target: Voltage-gated inwardly rectifying potassium channel KCNH2 (Homo sapiens) (UniProt Q12809); assay: Human Ether-a-go-go-Related Gene (hERG) channel small molecule antagonists: fluorescence cell-based qHTS assay (AID 1671200);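 note: hERG-expressing U2OS cells given a thallium stimulus after FluxOR II dye loading; series mostly up to about 77 µM; nearly all actives have a fitted effect of over 50% in size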
In short: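 First, 1000 cells per well are seeded and cultured overnight at 37 C. Next, FluxOR II dye is loaded for 1 h at room temperature, protected from light. After 10 more minutes, stimulus is added and fluorescence is read.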

[14] = biological target: Cytochrome P450 3A4 (Homo sapiens) (UniProt P08684); assay: Cytochrome P450 Family 3 Subfamily A Member 4 (CYP3A4) small molecule antagonists: luciferase reporter qHTS assay (AID 1671201); note: nearly all actives have a fitted effect of over 50% in size; note: potency is the fitted concentration of half-maximal effect
In short: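 Enzyme and proluciferin substrate are mixed with test chemicals for 10 min, then NADPH regeneration system drives turnover for 1 h at room temperature. A detection reagent halts the reaction; luminescence after 20 min gives relative activity.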

[15] = biological target: Nuclear receptor subfamily 1 group I member 2 (Homo sapiens) (UniProt O75469); assay: Human pregnane X receptor (PXR) small molecule agonists, qHTS assay (AID 1346982); note: nearly all actives have a fitted effect of over 35% in size; note: potency is the fitted concentration of half-maximal effect
In short: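 Agonist mode qHTS: PXR-Luc HepG2 cells plated 5 hr before DMSO-dissolved compounds were pinned in, cultured 24 hr at 37 C, 5% CO2; ONE-Glo luminescence readout.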

[16] = biological target: Cytochrome P450 2C9 (Homo sapiens) (UniProt P11712); assay: Cytochrome P450 Family 2 Subfamily C Member 9 (CYP2C9) small molecule antagonists: luciferase reporter qHTS assay (AID 1671198)
In short: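 CYP2C9 activity was measured with a P450-Glo proluciferin substrate. Enzyme–substrate mix was held with compound for 10 min at room temperature, then NADPH regeneration solution was added for 1 h at 37C. Luciferin product was read as luminescence.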

Cytochrome P450 3A4 (Homo sapiens), sequence (P08684 whole entry, looked up): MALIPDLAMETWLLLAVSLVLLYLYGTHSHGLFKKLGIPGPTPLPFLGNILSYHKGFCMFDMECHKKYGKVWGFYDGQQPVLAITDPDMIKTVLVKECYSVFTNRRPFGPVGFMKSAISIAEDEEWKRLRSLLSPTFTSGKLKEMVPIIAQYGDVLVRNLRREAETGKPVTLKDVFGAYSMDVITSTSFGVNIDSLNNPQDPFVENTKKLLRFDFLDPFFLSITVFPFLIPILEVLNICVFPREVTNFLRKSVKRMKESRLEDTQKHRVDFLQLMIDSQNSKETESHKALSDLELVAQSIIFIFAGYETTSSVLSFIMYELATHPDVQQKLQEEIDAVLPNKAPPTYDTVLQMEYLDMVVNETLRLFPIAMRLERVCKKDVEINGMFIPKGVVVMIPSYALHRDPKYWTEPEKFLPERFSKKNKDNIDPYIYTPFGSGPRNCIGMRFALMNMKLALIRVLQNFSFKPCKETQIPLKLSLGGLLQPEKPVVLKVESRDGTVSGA
Voltage-gated inwardly rectifying potassium channel KCNH2 (Homo sapiens), sequence (Q12809 whole entry, looked up): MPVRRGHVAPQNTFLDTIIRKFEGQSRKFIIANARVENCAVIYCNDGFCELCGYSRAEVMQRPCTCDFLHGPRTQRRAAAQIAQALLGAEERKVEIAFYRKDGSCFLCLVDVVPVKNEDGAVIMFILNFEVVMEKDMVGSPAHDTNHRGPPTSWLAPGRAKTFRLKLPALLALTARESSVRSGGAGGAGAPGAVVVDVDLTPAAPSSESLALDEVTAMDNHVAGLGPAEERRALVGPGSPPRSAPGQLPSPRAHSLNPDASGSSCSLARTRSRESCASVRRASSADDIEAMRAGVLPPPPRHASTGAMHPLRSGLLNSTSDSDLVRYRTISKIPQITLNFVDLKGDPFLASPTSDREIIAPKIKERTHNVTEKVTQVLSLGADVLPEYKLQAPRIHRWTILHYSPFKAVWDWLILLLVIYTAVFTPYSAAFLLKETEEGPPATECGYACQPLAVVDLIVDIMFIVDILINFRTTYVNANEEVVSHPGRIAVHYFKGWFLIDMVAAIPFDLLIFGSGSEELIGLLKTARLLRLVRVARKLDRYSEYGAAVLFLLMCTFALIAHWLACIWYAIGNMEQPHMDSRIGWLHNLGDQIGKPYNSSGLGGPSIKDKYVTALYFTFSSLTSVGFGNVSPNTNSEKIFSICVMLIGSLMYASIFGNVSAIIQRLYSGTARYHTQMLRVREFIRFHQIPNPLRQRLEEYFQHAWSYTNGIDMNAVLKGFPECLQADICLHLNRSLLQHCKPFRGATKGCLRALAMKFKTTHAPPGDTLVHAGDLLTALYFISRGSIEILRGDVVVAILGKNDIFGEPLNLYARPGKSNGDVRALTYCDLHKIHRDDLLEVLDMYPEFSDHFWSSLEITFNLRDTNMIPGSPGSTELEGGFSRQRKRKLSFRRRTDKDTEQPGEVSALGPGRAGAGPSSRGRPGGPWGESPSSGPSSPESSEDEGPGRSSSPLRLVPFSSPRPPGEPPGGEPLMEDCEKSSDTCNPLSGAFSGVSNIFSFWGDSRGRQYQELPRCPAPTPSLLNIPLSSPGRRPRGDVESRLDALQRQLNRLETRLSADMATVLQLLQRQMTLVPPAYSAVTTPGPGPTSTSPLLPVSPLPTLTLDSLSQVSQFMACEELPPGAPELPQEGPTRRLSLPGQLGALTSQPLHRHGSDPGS
Thyrotropin-releasing hormone receptor (Homo sapiens), sequence (P34981 whole entry, looked up): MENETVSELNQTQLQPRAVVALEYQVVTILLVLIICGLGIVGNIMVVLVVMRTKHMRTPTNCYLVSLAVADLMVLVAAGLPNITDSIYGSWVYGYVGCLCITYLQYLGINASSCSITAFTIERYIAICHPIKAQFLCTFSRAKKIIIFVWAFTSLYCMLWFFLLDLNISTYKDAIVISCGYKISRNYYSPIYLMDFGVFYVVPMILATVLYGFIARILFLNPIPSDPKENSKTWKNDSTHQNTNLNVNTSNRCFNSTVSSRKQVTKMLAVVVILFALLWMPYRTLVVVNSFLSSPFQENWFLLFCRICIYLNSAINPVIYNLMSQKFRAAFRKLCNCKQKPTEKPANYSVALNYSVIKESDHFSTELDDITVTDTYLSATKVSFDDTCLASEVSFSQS
Cytochrome P450 2D6 (Homo sapiens), sequence (P10635 whole entry, looked up): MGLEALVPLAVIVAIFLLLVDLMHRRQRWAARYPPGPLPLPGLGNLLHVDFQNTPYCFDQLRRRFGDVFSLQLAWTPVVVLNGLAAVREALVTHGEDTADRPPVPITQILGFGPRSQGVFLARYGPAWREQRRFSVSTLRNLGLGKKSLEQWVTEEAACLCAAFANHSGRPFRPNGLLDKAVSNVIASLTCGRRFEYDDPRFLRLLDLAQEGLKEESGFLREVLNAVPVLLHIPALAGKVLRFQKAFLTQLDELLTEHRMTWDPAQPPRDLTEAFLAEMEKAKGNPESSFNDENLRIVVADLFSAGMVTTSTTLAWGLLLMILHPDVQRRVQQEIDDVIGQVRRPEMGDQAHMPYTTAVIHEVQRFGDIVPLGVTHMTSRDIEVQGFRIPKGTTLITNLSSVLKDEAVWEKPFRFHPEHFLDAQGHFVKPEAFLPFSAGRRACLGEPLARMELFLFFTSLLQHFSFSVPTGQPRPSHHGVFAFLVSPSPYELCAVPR
Cytochrome P450 1A2 (Homo sapiens), sequence (P05177 whole entry, looked up): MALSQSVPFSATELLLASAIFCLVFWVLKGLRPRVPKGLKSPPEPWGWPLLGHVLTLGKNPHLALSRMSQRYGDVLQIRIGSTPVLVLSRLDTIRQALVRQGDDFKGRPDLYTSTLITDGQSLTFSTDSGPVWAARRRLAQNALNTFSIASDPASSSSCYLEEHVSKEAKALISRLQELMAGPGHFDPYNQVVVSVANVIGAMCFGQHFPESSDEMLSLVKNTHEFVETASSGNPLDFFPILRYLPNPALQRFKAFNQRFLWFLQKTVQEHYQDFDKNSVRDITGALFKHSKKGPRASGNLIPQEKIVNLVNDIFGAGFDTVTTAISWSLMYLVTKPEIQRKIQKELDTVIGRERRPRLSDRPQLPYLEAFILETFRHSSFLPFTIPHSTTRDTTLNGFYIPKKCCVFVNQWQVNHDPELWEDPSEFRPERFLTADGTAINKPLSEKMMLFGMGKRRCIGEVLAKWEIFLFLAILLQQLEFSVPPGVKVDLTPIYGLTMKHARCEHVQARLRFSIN
Nuclear receptor subfamily 1 group I member 2 (Homo sapiens), sequence (O75469 whole entry, looked up): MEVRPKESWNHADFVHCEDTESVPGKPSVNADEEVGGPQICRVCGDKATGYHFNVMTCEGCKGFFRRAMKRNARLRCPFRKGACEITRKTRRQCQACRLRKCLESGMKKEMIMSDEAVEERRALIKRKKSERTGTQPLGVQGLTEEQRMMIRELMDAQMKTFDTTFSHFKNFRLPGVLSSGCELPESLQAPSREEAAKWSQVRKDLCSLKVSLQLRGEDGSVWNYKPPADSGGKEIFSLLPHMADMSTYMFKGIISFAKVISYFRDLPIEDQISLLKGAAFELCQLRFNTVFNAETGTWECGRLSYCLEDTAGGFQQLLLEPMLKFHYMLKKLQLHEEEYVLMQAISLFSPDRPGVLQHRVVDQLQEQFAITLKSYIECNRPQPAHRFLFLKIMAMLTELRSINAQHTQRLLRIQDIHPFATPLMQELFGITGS
Cytochrome P450 2C19 (Homo sapiens), sequence (P33261 whole entry, looked up): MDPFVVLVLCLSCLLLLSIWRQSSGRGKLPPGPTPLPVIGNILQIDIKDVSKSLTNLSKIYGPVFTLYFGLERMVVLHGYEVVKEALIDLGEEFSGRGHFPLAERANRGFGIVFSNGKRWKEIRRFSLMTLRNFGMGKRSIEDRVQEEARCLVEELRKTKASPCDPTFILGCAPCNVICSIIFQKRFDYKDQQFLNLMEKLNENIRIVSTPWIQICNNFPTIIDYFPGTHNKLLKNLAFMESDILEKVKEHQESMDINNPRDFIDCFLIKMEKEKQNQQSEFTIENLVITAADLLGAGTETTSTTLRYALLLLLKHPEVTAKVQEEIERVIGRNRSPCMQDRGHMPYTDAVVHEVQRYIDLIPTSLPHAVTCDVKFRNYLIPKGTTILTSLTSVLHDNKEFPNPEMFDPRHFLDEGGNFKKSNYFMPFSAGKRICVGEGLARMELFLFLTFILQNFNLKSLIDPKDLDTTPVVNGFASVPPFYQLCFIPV
Nuclear receptor subfamily 1 group I member 2 (Rattus norvegicus), sequence (Q9R1A7 whole entry, looked up): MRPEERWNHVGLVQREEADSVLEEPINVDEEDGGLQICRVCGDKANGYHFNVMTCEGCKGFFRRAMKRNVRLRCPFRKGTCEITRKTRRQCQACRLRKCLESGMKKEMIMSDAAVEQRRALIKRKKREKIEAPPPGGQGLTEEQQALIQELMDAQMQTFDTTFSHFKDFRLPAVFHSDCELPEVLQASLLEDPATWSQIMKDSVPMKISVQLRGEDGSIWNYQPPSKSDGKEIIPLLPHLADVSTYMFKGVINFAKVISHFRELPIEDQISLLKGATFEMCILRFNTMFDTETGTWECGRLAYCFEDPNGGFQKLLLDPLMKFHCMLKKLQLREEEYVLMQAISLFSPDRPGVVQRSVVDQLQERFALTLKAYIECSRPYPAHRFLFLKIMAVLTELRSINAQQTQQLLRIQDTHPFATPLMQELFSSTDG
Cytochrome P450 2C9 (Homo sapiens), sequence (P11712 whole entry, looked up): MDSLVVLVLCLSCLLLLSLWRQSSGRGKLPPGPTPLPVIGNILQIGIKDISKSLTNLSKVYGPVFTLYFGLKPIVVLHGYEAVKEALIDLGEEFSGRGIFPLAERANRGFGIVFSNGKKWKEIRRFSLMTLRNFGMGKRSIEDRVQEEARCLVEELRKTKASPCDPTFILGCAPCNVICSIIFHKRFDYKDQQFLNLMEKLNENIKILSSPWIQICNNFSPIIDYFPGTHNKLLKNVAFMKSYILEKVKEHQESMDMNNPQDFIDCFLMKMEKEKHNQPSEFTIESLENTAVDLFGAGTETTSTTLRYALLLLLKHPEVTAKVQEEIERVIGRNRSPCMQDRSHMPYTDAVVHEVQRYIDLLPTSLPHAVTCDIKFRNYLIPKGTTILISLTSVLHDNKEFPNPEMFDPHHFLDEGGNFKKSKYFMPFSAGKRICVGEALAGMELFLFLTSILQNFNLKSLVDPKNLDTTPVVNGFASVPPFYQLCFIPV

Row | SMILES | outcome [1] | Potency [2] | outcome [3] | Potency [4] | outcome [5] | outcome [6] | max activation [7] | Potency [8] | Potency [9] | Potency [10] | Potency [11] | Potency [12] | Potency [13] | Potency [14] | Potency [15] | Potency [16]
1 | C[C@H]1O[C@@H](n2cc(F)c(=O)[nH]c2=O)[C@H](O)[C@@H]1O | inactive | inactive | inactive | inactive | inactive | inactive | -1.26% | inactive | inactive | inactive | inactive | inactive | inactive | inactive |  | 
2 | Cc1ccc(N)cc1[N+](=O)[O-] | inactive | inactive | inactive | inactive | inactive | inactive |  |  |  |  |  | 8.02 µM (active) | inactive | 40.2 µM (active) | 10.9 µM (active) | 
3 | OC[C@H]1O[C@@H]2O[C@H]3[C@H](O)[C@@H](O)[C@@H](O[C@H]4[C@H](O)[C@@H](O)[C@@H](O[C@H]5[C@H](O)[C@@H](O)[C@@H](O[C@H]6[C@H](O)[C@@H](O)[C@@H](O[C@H]7[C@H](O)[C@@H](O)[C@@H](O[C@H]8[C@H](O)[C@@H](O)[C@@H](O[C@H]9[C@H](O)[C@@H](O)[C@@H](O[C@H]1[C@H](O)[C@H]2O)O[C@@H]9CO)O[C@@H]8CO)O[C@@H]7CO)O[C@@H]6CO)O[C@@H]5CO)O[C@@H]4CO)O[C@@H]3CO | inactive | inactive | inactive | inactive | inactive | inactive |  |  |  | inactive |  | inactive | inactive | inactive | inactive | 
4 | O=[N+]([O-])c1ccc(CCO)cc1 | inactive | inactive | inactive | inactive | inactive | inactive |  |  |  | inactive |  |  |  | inactive | inactive | inactive
5 | CC(C)COC(=O)C(C)C | inactive | inactive | inactive | inactive | inactive | inactive |  |  |  | inactive | 79.7 µM (active) |  | inactive | inactive | inactive | 
